According to the supplement of paper PMC11150407:
Among all 3,000 compounds or so, about 45 (2%) showed an effect of 50% or more. Shown is part of a subset that was picked to be rich in strong results.

Test system: MOLM1 and UCSD/AML1 (averaged)
Test: cell viability relative to DMSO control (POC); higher = less growth inhibition
Conditions: 1 µM; 72 h
Experimental: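 Primary viability screen in the 3q26 EVI1-high AML cell lines MOLM1 and UCSD/AML1, compounds at 1 uM for 72 h. ATP CellTiter-Glo read-out given as percent viable over DMSO control (POC), averaged over duplicates. This mapping covers the TimTec NDL-3000 natural derivative library, whose compounds are identified by TimTec catalogue codes (ST...).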

Compound | cell viability
COc1ccc(-c2nnc(SCc3nc4ccccc4[nH]3)o2)cc1OC | 95.3%
COc1ccc2c(c1)c(CC(=O)NCCSc1ccccc1)c(C)n2C(=O)c1ccc(Cl)cc1 | 98.5%
COc1cc(C(=O)Nc2ccc3ncn(C)c3c2)cc(OC)c1OC | 93.9%
N#CC1=C(N)Oc2cc(O)ccc2C1c1ccccc1 (centres undefined) | 104%
COc1cc(OC)c(C(=O)/C=C/c2ccc(O)cc2)c(OC)c1 | 100%
COc1ccccc1NC(=O)c1ccc2c(c1)OCO2 | 94.7%
CC(=O)OCC1OC(OC(C)=O)C(OC(C)=O)C(OC(C)=O)C1OC(C)=O (centres undefined) | 109%
Nc1nc2ncc(CNc3ccc(C(=O)N[C@H](CCC(=O)O)C(=O)O)cc3)nc2c(=O)[nH]1 | 102%
COC(=O)c1cc(O)cc(O)c1 | 104%
CCOc1ccc(/C=C2/Oc3ccc(C(=O)OC)cc3C2=O)cc1OCC | 96.6%
O=C(/C=C/c1ccccc1)c1ccc(O)cc1O | 96.7%
N#CC1=C(N)Oc2cc(O)ccc2C1c1ccccc1F (centres undefined) | 13.8%
O=C(CCNc1n[nH]c(=O)[nH]c1=O)N/N=C/c1cccnc1 | 93%
COc1cc(C(=O)Oc2ccccc2)cc(OC)c1OC | 108%
COc1ccc(-c2cc(=O)c3cc(O)ccc3o2)cc1 | 71.1%
CCOC(=O)c1sc(NC(=O)/C=C/c2ccccc2)c(C(=O)OCC)c1C | 96%
O=C(c1ccccc1)N1CCN(CC(O)Cn2c3ccccc3c3ccccc32)CC1 (centres undefined) | 99.4%
COc1cc(C(=O)Nc2ccccc2C(=O)Nc2ccccc2)cc(OC)c1OC | 36%
O=c1cc(-c2ccc(Br)cc2)oc2ccc(Cl)cc12 | 96%
COc1ccc(Br)cc1/C=C/C(=O)O | 95.6%
COc1ccc(C(=O)CC2(O)C(=O)N(Cc3cccc4ccccc34)c3ccccc32)cc1OC (centres undefined) | 97.5%
CCOc1cc2c(cc1OCC)C(c1cccc(F)c1F)NCC2 (centres undefined) | 86.1%
CC1CCc2nc(S[C@H]3CC(=O)[C@@H]4OC[C@H]3O4)nc(C(F)(F)F)c2C1 (some centres undefined) | 39.9%
CC(C)c1ccc(NC(=O)Cn2c(=O)cc(C(=O)N3CCc4ccccc4C3)c3ccccc32)cc1 | 97.1%
CCN(CC)c1ccc2cc(-c3ccccc3)c(=O)oc2c1 | 96.9%

Compound | cell viability
COc1ccc(C2c3[nH]c4ccccc4c3CCN2C(=O)/C=C/c2ccc(OC)c(OC)c2)cc1 (centres undefined) | 81.9%
Cn1c(SCc2ccc(Cl)cc2)nc2c(=O)[nH]cnc21 | 90%
COc1cc(C(=O)N2CCN(c3cccc(C)c3C)CC2)cc(OC)c1OC | 12.5%
Cc1ccc(-n2c(SCc3ccccc3F)nc3c(=O)[nH]cnc32)cc1 | 95.2%
Cc1ccccc1C(=O)OCC1CCCN2CCCCC12.O.O.O.O.O.O.O=[N+]([O-])O.O=[N+]([O-])O.[Co] (centres undefined) | 104%
COc1cc(C2C(C#N)=C(N)Oc3n[nH]c(-c4ccccc4)c32)cc(OC)c1OC (centres undefined) | 100%
Cn1c(=O)c2ccccc2n(CC(=O)N2CCc3ccccc3C2)c1=O | 107%
O=C(/C=C/c1ccc(O)cc1)c1ccc(O)cc1O | 102%
COc1cc(C(=O)/C=C2\C(=O)Nc3ccccc32)cc(OC)c1OC | 21.6%
CC(=O)/C=C(\C)NC(C)C(=O)O (centres undefined) | 102%
COc1cc(C(=O)NCC(C)NC(=O)c2cc(OC)c(OC)c(OC)c2)cc(OC)c1OC (centres undefined) | 99.3%
COc1ccc(/C=C/C(=O)c2ccccc2)cc1COc1ccc([N+](=O)[O-])cc1 | 101%
COc1cc(C(=O)Nc2ccccc2C(=O)NCc2ccccc2)cc(OC)c1OC | 85.2%
CCOC(=O)c1c(CSCc2ccccc2)n(-c2ccccc2)c2cc(Br)c(OC)cc12 | 110%
O=C(/C=C/c1cccc(NC(=O)c2ccc(Br)cc2)c1)c1cccc(NC(=O)c2ccc(Br)cc2)c1 | 1.83%
CCOc1ccc2oc(=O)cc(CN3CCN(CC(=O)Nc4cc(F)ccc4F)CC3)c2c1 | 98.5%
CCOC(=O)CSc1nc2c(c(=O)[nH]c(=O)n2C)n1Cc1cccc(C)c1 | 100%
COc1cc(C(=O)CCNc2ccc(F)cc2)cc(OC)c1OC | 78.3%
Cc1cc2c(C(C)C)c(O)c(O)c(C=NCCN3CCN(C)CC3)c2c(O)c1-c1c(C)cc2c(C(C)C)c(O)c(O)c(C=NCCN3CCN(C)CC3)c2c1O | 98.8%
Cc1ccc(C)c(-c2nc(CSc3nc4c(=O)[nH]cnc4n3C)c(C)o2)c1 | 103%
COc1ccc(C(NS(=O)(=O)c2ccc(C)cc2)c2nccc3cc(OC)c(OC)cc23)cc1OC (centres undefined) | 98.4%
C=C(C)C1CCC2(C)CCC3(C)C(CCC4C5(C)CCC(OC(C)=O)C(C)(C)C5CCC43C)C12 (centres undefined) | 102%
COc1cc(C(=O)Nc2ccc(CN3CCCC3)cc2)cc(OC)c1OC | 87.4%
Cc1cc(C)c(NC(=O)Cn2c(=O)cc(C(=O)N3CCCCC3)c3ccccc32)c(C)c1 | 99.4%
CC(C)(C)c1ccc(C(=O)NCC(=O)O)cc1 | 95.9%

Compound | cell viability
O=C1CC(n2c(=O)oc3ccccc32)C2COC1O2 (centres undefined) | 14.7%
CCOc1ccccc1C1CCCC2(O)CCN(CC(=O)NCc3ccco3)CC12 (centres undefined) | 99.5%
COc1cc(/C=N/NC(=O)CCC(=O)Nc2ccccc2C)cc(OC)c1OC | 91.6%
COc1ccc(-c2cc(-c3ccc4c(c3)OCO4)[nH]c(=O)c2C#N)cc1 | 97.1%
CCOC(=O)c1ccc2nc3c(=O)[nH]c(=O)nc-3n(CCc3ccc(OC)c(OC)c3)c2c1 | 99.7%
CCOC(=O)c1ccc2[nH]c(=O)c(Cc3ccccc3)c(O)c2c1 | 97.9%
Cc1cc2c(c(O)c1-c1c(C)cc3c(c1O)/C(=C/Nc1c(C)n(C)n(-c4ccccc4)c1=O)C(=O)C(O)=C3C(C)C)/C(=C/Nc1c(C)n(C)n(-c3ccccc3)c1=O)C(=O)C(O)=C2C(C)C | 84.6%
COc1cc(O)c(C(=O)/C=C/c2ccco2)c(OC)c1 | 112%
COc1cccc(C=Nc2ccc3cc4ccc(N=Cc5cccc(OC)c5O)cc4nc3c2)c1O | 2.39%
COc1cc(C(=O)Nc2ccc(C(F)(F)F)cc2)cc(OC)c1OC | 93.8%
Cc1ccc(C)c(NC(=O)CN2CCN(Cc3cc(=O)oc4cc(C)ccc34)CC2)c1 | 98.3%
CNC(=O)c1ccccc1NC(=O)C(=O)c1c[nH]c2ccccc12 | 111%
Cc1ccc2oc(-c3ccccc3C)cc(=O)c2c1 | 21.6%
CCOC(=O)[C@H]1CCC(=O)N1 | 17.6%
Cc1ccc2oc(C(Cl)(Cl)Cl)cc(=O)c2c1 | 26.6%
COc1ccc(/C=C(\C#N)C(=O)OC(C)C)c(OC)c1OC | 106%
COc1ccc(C=O)cc1COc1ccc2c(c1)CCC2 | 47.2%
Cc1ccc2c(CN3CCN(Cc4ccc(Br)cc4F)CC3)cc(=O)oc2c1 | 100%
COc1cc(OC)c(C(=O)/C=C/c2ccccc2)c(OC)c1 | 33%
CCOC(=O)CC[C@@H](C)[C@H]1CC[C@H]2[C@@H]3CC[C@@H]4C[C@H](O)CC[C@]4(C)[C@H]3C[C@H](O)[C@]12C | 86%
CC(NC(=O)c1ccccc1)C(=O)O (centres undefined) | 99.5%
CCN(CC)c1ccc2cc(-c3ccc(OC)cc3)c(=O)oc2c1 | 88.7%
COc1ccc2c(=O)c(O)c(-c3ccccc3)oc2c1 | 62.7%
COc1cc(OC)cc(C(=O)Nc2ccccc2C(=O)Nc2ccccc2Cl)c1 | 95.1%
COc1ccc(C2c3[nH]c4ccccc4c3CCN2CC(=O)Nc2ccc(C)cc2)cc1 (centres undefined) | 87.2%

Compound | cell viability
COc1ccc(-c2cc(=O)c3ccccc3o2)c(OC)c1 | 113%
O=c1cc(-c2ccccc2Cl)oc2c(Br)cc(Cl)cc12 | 112%
O=c1ccoc2ccccc12 | 93.1%
O=C(O)CNC(=O)c1ccc(Cl)cc1 | 108%
CC(=O)OC1CC(n2cc(C)c(=O)[nH]c2=O)OC1CO (centres undefined) | 98.2%
COc1ccc(NC(=O)CSc2nc3c(=O)[nH]cnc3n2-c2ccc(C)cc2)cc1OC | 92.8%
O=C(O)/C=C/c1ccc([N+](=O)[O-])cc1 | 109%
Cc1ccc2c(O)c([N+](=O)[O-])c(=O)oc2c1 | 103%
COc1cc(OC)cc(C(=O)Nc2cc(OC)cc(S(=O)(=O)c3ccc(Cl)cc3)c2)c1 | 92.8%
CC(C)C(=O)NCC(=O)NCC(=O)O | 98.8%
COc1cccc(NC(=O)Cn2c(=O)cc(C(=O)N3CCCC3)c3ccccc32)c1 | 102%
COc1cc(C(=O)Nc2ccc(C(=O)NCc3ccccc3)cc2)cc(OC)c1OC | 87%
CCC(O)/N=C/c1c(O)c(O)c(C(C)C)c2cc(C)c(-c3c(C)cc4c(C(C)C)c(O)c(O)c(/C=N/C(O)CC)c4c3O)c(O)c12 (centres undefined) | 88.9%
Cc1ccc2occ(C)c(=O)c2c1 | 98.5%
COC(=O)C1=C(C)NC2=C(C(=O)CCC2)C1c1cc(OC)c(OC)c(OC)c1 (centres undefined) | 94.9%
O=C(CCNc1cccc(Cl)c1)c1cc2ccccc2oc1=O | 115%
Cc1ccccc1-c1cc(=O)c2cc(Br)ccc2o1 | 106%
O=C(O)/C=C/c1ccc(Cl)c(Cl)c1 | 97.8%
COC(=O)c1ccc(NC(=O)c2cc(OC)c(OC)c(OC)c2)cc1 | 23.1%
Cc1ccc2c(CN3CCN(C(=O)OC(C)(C)C)CC3)cc(=O)oc2c1 | 14.9%
O=C(N/N=C/c1cc(N=Nc2cccc(C(F)(F)F)c2)ccc1O)c1ccc2c(c1)OCO2 | 21.3%
CCc1cccc(C)c1NC(=O)CN1CCN(Cc2cc(=O)oc3cc(C)ccc23)CC1 | 95.4%
O=C(Nc1c(C(=O)Nc2ccccc2)c2ccccc2n(Cc2ccc(F)cc2)c1=O)c1ccccc1 | 94.1%
COc1cc(C2C(C#N)=C(N)Oc3cc(N)ccc32)cc(OC)c1OC (centres undefined) | 13.5%
